Experimental data published in the antibiotic and cytotoxicity screens of Wong et al. (2023).
Among all 39,000 compounds or so, about 3,300 (8.5%) were called active. Shown is part of a subset that was picked to be rich in actives.

The molecules below were run on HepG2 (assay: cytotoxicity call (relative viability < 0.9)). Conditions: 10 µM.

| SMILES | cytotoxicity call |
| --- | --- |
| C[C@H]1CN([C@@H](C)CO)C(=O)Cc2cc(NS(C)(=O)=O)ccc2O[C@@H]1CN(C)Cc1ccc(C(F)(F)F)cc1 | inactive |
| Nc1ccccc1CO | active |
| C[C@H](CO)N1C[C@H](C)[C@H](CN(C)C(=O)C2CCC2)Oc2cc(C#Cc3ccncc3)ccc2S1(=O)=O | active |
| O=C(O)Cc1ccc(CO)cc1 | inactive |
| CCCC#Cc1ccc2c(c1)O[C@@H](CN(C)S(=O)(=O)c1cccc(F)c1)[C@H](C)CN([C@H](C)CO)S2(=O)=O | inactive |
| C[C@H]1CN([C@@H](C)CO)C(=O)c2cccc(NC(=O)CCCCCC(=O)Nc3ccccc3N)c2O[C@@H]1CN(C)Cc1ccc(-c2ccccc2)cc1 | inactive |
| O=C1CCc2ccc(OCCCCN3CCN(c4cccc(Cl)c4Cl)CC3)cc2N1 | active |
| C[C@H](CO)N1C[C@H](C)[C@H](CN(C)S(=O)(=O)c2ccc(Cl)cc2)OCCCC[C@H](C)Oc2ccc(NS(=O)(=O)c3cccs3)cc2C1=O | inactive |
| N[C@@H]1CC(=O)N(c2ccc(F)cc2)C1 | inactive |
| COc1ccc(cc1)CN1C[C@]2(CCN(CC2)C(=O)Nc2cccc(c2)F)c2c([nH]c3cc(ccc23)OC)[C@@H]1CO | inactive |
| Cc1noc(C)c1S(=O)(=O)Nc1ccc2c(c1)C(=O)N([C@H](C)CO)C[C@@H](C)[C@H](CN(C)C(=O)Nc1ccc(C(F)(F)F)cc1)OCCCC[C@@H](C)O2 | active |
| C[C@H](CO)N1C[C@H](C)[C@H](CN(C)Cc2ccc3c(c2)OCO3)OCCCC[C@H](C)Oc2ccc(NC(=O)Nc3ccccc3)cc2C1=O | active |
| C[C@@H]1CCCCO[C@H](CN(C)S(=O)(=O)c2ccc(Cl)cc2)[C@H](C)CN([C@H](C)CO)C(=O)c2cc(NS(=O)(=O)c3ccc(F)cc3)ccc2O1 | inactive |
| COc1ccc(CN(C)C[C@@H]2OCCCC[C@H](C)Oc3ccc(NC(=O)Nc4c(C)noc4C)cc3C(=O)N([C@@H](C)CO)C[C@H]2C)cc1 | inactive |
| O=C(C[C@H]1CC[C@H]2[C@@H](COC[C@H](O)CN2S(=O)(=O)c2ccc(Cl)cc2)O1)N[C@@H]1CCN(Cc2ccccc2)C1 | inactive |
| O=C(C[C@H]1CC[C@H]2NC[C@@H](O)COC[C@@H]2O1)NCCN1CCCC1 | inactive |
| Cc1ccc(S(=O)(=O)N(C)C[C@H]2Oc3ccc(NS(=O)(=O)c4cccs4)cc3CC(=O)N([C@H](C)CO)C[C@H]2C)cc1 | inactive |
| C[C@H]1CN([C@@H](C)CO)C(=O)c2cccc(NC(=O)C3CCOCC3)c2O[C@H]1CN(C)Cc1ccc(-c2ccccc2)cc1 | inactive |
| CSc1cccc2sc(Nc3ccc(Cl)cc3)nc12 | inactive |
| O=C(C[C@@H]1CC[C@@H]2[C@H](COC[C@H](O)CN2C(=O)c2ccncc2)O1)NC1CCC1 | inactive |
| Cc1ccc2nc(-c3ccc(/N=C\c4ccc[nH]4)cc3)sc2c1 | active |
| C[C@@H]1CN([C@@H](C)CO)C(=O)c2cc(NS(=O)(=O)c3ccc(Cl)cc3)ccc2O[C@@H](C)CCCCO[C@H]1CN(C)Cc1ccc2c(c1)OCO2 | active |
| CN1C(=O)c2cc(NC(=O)c3ccc(C(F)(F)F)cc3)ccc2OC[C@@H]2O[C@@H](CC(=O)NC3Cc4ccccc4C3)CC[C@H]21 | inactive |
| C[C@@H]1CN([C@@H](C)CO)C(=O)c2cc(NC(=O)Nc3cccc4ccccc34)ccc2O[C@@H](C)CCCCO[C@H]1CN(C)Cc1ccncc1 | inactive |

| SMILES | cytotoxicity call |
| --- | --- |
| C[C@@H]1CN([C@H](C)CO)C(=O)c2cc(NS(=O)(=O)c3ccc(F)cc3)ccc2O[C@@H](C)CCCCO[C@H]1CN(C)Cc1ccc2c(c1)OCO2 | inactive |
| CC[N+](C)(CC)Cc1ccccc1 | inactive |
| COc1ccc([C@@H]2C/C=C\C[C@@H](c3cccc(Cl)c3)NC(=O)[C@@H](c3ccccc3)CC(=O)N2)c(OC)c1 | inactive |
| O=C(NCC1CC1)[C@@H]1[C@@H](CO)[C@@H]2Cn3c(cccc3=O)[C@H]1N2C(=O)c1cccnc1 | inactive |
| O=C(N/N=C/[C@H](O)[C@@H](O)[C@@H](O)[C@H](O)C(=O)O)c1ccccc1O | active |
| COc1ccc(NC(=O)Nc2ccc3c(c2)C(=O)N([C@H](C)CO)C[C@@H](C)[C@@H](CN(C)CC2CCCCC2)OCCCC[C@@H](C)O3)cc1 | active |
| C=CCC[C@H](Cc1ccc(F)cc1)C(=O)OC[C@H](Cc1c[nH]c2ccccc12)NC(=O)[C@@H](CC=C)CC(=O)N(CCO)Cc1ccccc1 | active |
| Nc1nc(Cl)nc2c1ncn2[C@@H]1O[C@H](CO)[C@@H](O)[C@H]1O | inactive |
| C[C@@H]1CCCCO[C@@H](CN(C)C(=O)Nc2cccc3ccccc23)[C@H](C)CN([C@@H](C)CO)C(=O)c2cc(NC(=O)Cc3ccccc3)ccc2O1 | inactive |
| COc1ccc(NC(=O)Nc2ccc3c(c2)CC(=O)N([C@@H](C)CO)C[C@H](C)[C@H](CN(C)Cc2ccc(Oc4ccccc4)cc2)O3)cc1 | active |
| C[C@H]1CN([C@@H](C)CO)C(=O)c2cc(NC(=O)NC3CCCCC3)ccc2O[C@H]1CN(C)Cc1ccc(-c2ccccc2)cc1 | inactive |
| COc1ccc2c3c([nH]c2c1)[C@H](CO)N(Cc1ccccc1)C[C@]13CCN(CC1)C(=O)Nc1cccc(c1)F | inactive |
| Cc1ccc(S(=O)(=O)N(C)C[C@@H]2Oc3ncc(Br)cc3C(=O)N([C@H](C)CO)C[C@@H]2C)cc1 | inactive |
| C[C@@H]1CCCCO[C@H](CN(C)Cc2ccc(Cl)c(Cl)c2)[C@H](C)CN([C@@H](C)CO)C(=O)c2cc(NS(=O)(=O)c3ccc(F)cc3)ccc2O1 | active |
| C[C@@H]1CCCCO[C@H](CN(C)Cc2ccc3c(c2)OCO3)[C@@H](C)CN([C@@H](C)CO)C(=O)c2cc(NC(=O)Nc3ccc(C(F)(F)F)cc3)ccc2O1 | active |
| Cc1ccccc1[C@@H](c1ncccc1C)N(C)C(=O)C1CCN(CCOc2ccc(Cl)cc2Cl)CC1 | inactive |
| C[C@@H]1CN([C@H](C)CO)C(=O)CCCn2cc(nn2)CO[C@H]1CN(C)C(=O)Nc1ccc(C(C)(C)C)cc1 | inactive |
| C[C@@H]1CN([C@H](C)CO)C(=O)Cc2cc(NS(=O)(=O)c3ccc(F)cc3)ccc2O[C@@H]1CN(C)C(=O)Nc1cccc2ccccc12 | inactive |
| COCC#Cc1cnc2c(c1)C(=O)N([C@@H](C)CO)C[C@H](C)[C@@H](CN(C)C(=O)Nc1ccccc1OC)O2 | inactive |
| C[C@H](CO)N1C[C@H](C)[C@@H](CN(C)C(=O)Nc2cccc3ccccc23)Oc2ccc(NC(=O)Cc3ccccc3)cc2CC1=O | inactive |
| COCCOC(=O)N1C(=O)[C@@]2(c3cc(C#CC4=CCCCC4)ccc31)[C@H](c1ccc(OCCO)cc1)N1[C@H](c3ccccc3)[C@H](c3ccccc3)OC(=O)[C@H]1[C@@H]2C(=O)N1CCN(c2ncccn2)CC1 | inactive |
| CO[C@H]1CN(C)C(=O)c2cc(NS(=O)(=O)c3cn(C)cn3)ccc2OC[C@H](C)N(CC2CC2)C[C@H]1C | inactive |
| COc1ccc([Si](C)(C)[C@@H]2[C@@H](CCO)O[C@]3(C(=O)N(Cc4ccc(N(C=O)c5ccccc5)cc4)c4ccccc43)[C@H]2C)cc1 | active |
| C[C@@H]1CCCCO[C@H](CN(C)Cc2ccc3c(c2)OCO3)[C@H](C)CN([C@H](C)CO)C(=O)c2cc(NC(=O)Nc3ccc(F)cc3)ccc2O1 | inactive |

| SMILES | cytotoxicity call |
| --- | --- |
| COc1ccc(S(=O)(=O)N(C)C[C@@H]2Oc3ccc(NC(=O)CCCN(C)C)cc3C(=O)N([C@@H](C)CO)C[C@H]2C)cc1 | inactive |
| C[C@H]1CN([C@@H](C)CO)C(=O)Cc2cc(NC(=O)Cn3cnnn3)ccc2O[C@@H]1CN(C)Cc1ccc(Cl)c(Cl)c1 | inactive |
| C[C@@H]1CCCCO[C@@H](CN(C)C(=O)Nc2cccc3ccccc23)[C@@H](C)CN([C@@H](C)CO)C(=O)c2cc(NC(=O)Cc3ccccc3)ccc2O1 | inactive |
| C[C@H]1CN([C@@H](C)CO)C(=O)c2cc(NS(=O)(=O)c3ccc(Cl)cc3)ccc2O[C@H]1CN(C)Cc1ccc(-c2ccccc2)cc1 | inactive |
| COc1ccc(S(=O)(=O)N2C[C@H](O)COC[C@H]3O[C@@H](CC(=O)NCCCN(C)C)CC[C@@H]32)cc1 | inactive |
| COCC(=O)N(C)C[C@@H]1Oc2cc(C#Cc3cccnc3)ccc2S(=O)(=O)N([C@H](C)CO)C[C@@H]1C | inactive |
| COc1ccc(CN(C)C[C@H]2Oc3ccc(NC(=O)Nc4ccc(C(F)(F)F)cc4)cc3C(=O)N([C@H](C)CO)C[C@@H]2C)cc1 | inactive |
| O=S(=O)(O)O/N=C(\Cc1ccc(O)cc1)S[C@H]1O[C@H](CO)[C@@H](O)[C@H](O)[C@H]1O | inactive |
| C[C@@H]1CN([C@@H](C)CO)C(=O)c2cc(NC(=O)Nc3cccc4ccccc34)ccc2O[C@H]1CN(C)Cc1ccc(C(F)(F)F)cc1 | active |
| COCC(=O)N1C[C@H](C)[C@@H](OC)CN(C)C(=O)c2cc(NC(=O)Nc3ccccc3)ccc2OC[C@H]1C | inactive |
| C[C@H](CO)N1C[C@H](C)[C@@H](CN(C)C(=O)Nc2ccc(C(F)(F)F)cc2)Oc2ccc(NC(=O)C3CCCCC3)cc2CC1=O | inactive |
| COc1ccc(C#Cc2ccc3c(c2)O[C@@H](CN(C)C(=O)CN2CCOCC2)[C@H](C)CN([C@@H](C)CO)S3(=O)=O)cc1 | inactive |
| C[C@@H]1CN([C@@H](C)CO)C(=O)c2cccc(NS(=O)(=O)c3ccccc3)c2O[C@@H]1CN(C)S(=O)(=O)c1cn(C)cn1 | inactive |
| Cc1ccc(-c2ccc3c(c2)O[C@H](CN(C)C(=O)CN(C)C)[C@@H](C)CN([C@H](C)CO)S3(=O)=O)cc1 | inactive |
| C[C@H](CO)N1C[C@H](C)[C@H](CN(C)S(=O)(=O)c2ccc(Cl)cc2)Oc2ccc(NS(=O)(=O)c3cn(C)cn3)cc2C1=O | inactive |
| S=C1NCN(CCc2ccccc2)CN1 | inactive |
| C[C@@H]1CN([C@H](C)CO)C(=O)Cc2cc(NC(=O)Cn3cnnn3)ccc2O[C@H]1CN(C)CC1CC1 | inactive |
| C[C@@H]1CN([C@@H](C)CO)C(=O)c2c(c3ccccc3n2C)-c2ccccc2CO[C@H]1CN(C)C(=O)Nc1cccc(Cl)c1Cl | inactive |
| C[C@@H]1CCCCO[C@H](CN(C)S(=O)(=O)c2ccccc2)[C@H](C)CN([C@@H](C)CO)C(=O)c2cc(NC(=O)Nc3ccccc3)ccc2O1 | inactive |
| C[C@@H]1CN([C@@H](C)CO)C(=O)c2cc(NC(=O)Cc3ccccc3)ccc2O[C@@H](C)CCCCO[C@@H]1CN(C)S(=O)(=O)c1ccc(F)cc1 | inactive |
| C[C@@H]1CN([C@@H](C)CO)C(=O)c2cc(NC(=O)c3ccncc3)ccc2O[C@@H](C)CCCCO[C@H]1CN(C)S(C)(=O)=O | inactive |
| Cc1noc(C)c1S(=O)(=O)Nc1ccc2c(c1)CC(=O)N([C@@H](C)CO)C[C@H](C)[C@H](CN(C)C(=O)NC(C)C)O2 | inactive |
| C=CCOC(=O)[C@H]1[C@@H]2C(=O)O[C@@H](c3ccccc3)[C@@H](c3ccccc3)N2[C@@H](c2ccc(OCCOC(=O)[C@H]3C[C@H]4C(=O)N[C@@H](CCCCNC(C)=O)C(=O)N4[C@H]3c3cccc(OCCO)c3)cc2)[C@]12C(=O)Nc1ccc(I)cc12 | inactive |
